Among all 53,000 compounds or so, about 900 (1.7%) showed an effect of 50% or more. The sample as a whole holds a higher share of strong results than the screen did.

The subject of the assay is Mycobacterium tuberculosis. The assay can be described thus: Cornell - Phenotypic assay to identify agents that inhibit growth of Mycobacterium tuberculosis. The class given is functional. Set-up: scale not given: direction of the effect not stated beside the values. The note with it: 10 mM as filed; unlikely as a test dose.
`CCn1nc(C)c2ncnc(N(C)C)c21`: the “Percent Effect” value is -48.95%. Turning to `COCCCn1c(CN2CCSCC2)cnc1S(=O)(=O)C1CCCC1`, the “Percent Effect” value is 27.36%. As for `Cc1cccc(CS(=O)(=O)NCc2nn(C)c3c2CCCC3)c1`, the “Percent Effect” value amounted to 18.68%. As to `Cn1ncc2c1NC(=O)CC2c1ccccc1Cl` (configuration not stated), the “Percent Effect” value is reported as -9.252%. With `Cc1nn(C)cc1C(=O)NCc1csc(C2CC2)n1` the figure was 0.3942%; with `Cc1ccc(CN2CCc3onc(C(=O)Nc4cccnc4)c3C2)o1.O=C(O)C(F)(F)F.O=C(O)C(F)(F)F`, 61.31%; with `C=C/C=c1\c(=C/C)oc2c(NCc3ccccc3)ncnc12`, 8.559%. Turning to `Cc1csc2nc3n(c(=O)c12)CCN(Cc1c[nH]cn1)CC3.Cl`, the “Percent Effect” value was determined as -9.915%. As for `Cl.NCCc1cn(Cc2ccccn2)c2ccccc12`, the “Percent Effect” value amounted to -5.41%. `CN(C)[C@H]1CCN(c2nc(C(C)(C)C)nc3c2cnn3C)C1`: the “Percent Effect” value was 15.83%. Then `COCCn1ccc(=O)c(OCC(=O)Nc2ccc(Br)cc2)c1C`, with 27.51%; and `CC(C)NC(=O)Cc1cnc(-n2cccc2)s1`, with 43.3%; and `CCCn1nnnc1COc1ccc(C(=O)OC)cc1`, with 2.105%.

With `COc1cccc(Cl)c1C(C(=O)O)N1CCC(Cn2cccn2)CC1` (configuration not stated), the “Percent Effect” value came out at -18.71%. Consider `Cc1ccc(Oc2cc(F)ccc2O[C@@H]2CCC[C@@H](N)[C@H]2O)cc1`, for which the “Percent Effect” value was determined as 30.66%. Consider `CC(C)c1cc(CN2CCNCC2)no1`, for which the “Percent Effect” value is reported as 107.4%. `COCc1ccc(CNC(=O)C2=NN(c3ccccc3)C(=O)CN2)cc1`: the “Percent Effect” value is -8.016%. Then `CC1CCCCN1C(=O)COc1nc(Cc2ccc(F)cc2)no1` (configuration not stated), with -36.23%. With `CNc1ncc(-c2csc(NC(=O)C[C@H]3COCCN3)n2)cn1.Cl` the figure was -17.99%; with `COc1cccc2ncn(C(C)Cn3cccn3)c(=O)c12` (configuration not stated), -18.84%; with `CCC(=O)N1CCCC(c2nc(N(C)C)ncc2-c2ccc(F)cc2)C1` (configuration not stated), 78.09%.

As for `O=C(NCCN1CCc2ccccc21)c1cc(-c2ccc(O)cc2)n[nH]1`, the “Percent Effect” value amounted to 53.46%. In the case of `COCCCNC(=O)Nc1ncc(-c2cccc(OC)c2)n1CCOC`, the “Percent Effect” value was 20.98%.

In the case of `Cc1cccc(OC2CCN(C(=O)c3ccc4c(c3)OCO4)CC2)n1`, the “Percent Effect” value is reported as 37.52%.

For the compound `N#CCSCCCN1CCN(C(=O)c2cccc(Cl)c2)CC1`, the “Percent Effect” value is listed as 18.37%. Regarding `Cn1cc(S(=O)(=O)N2CCC(OCCCc3ccccc3)C2)cn1` (configuration not stated), the “Percent Effect” value is 25.94%. With `CCCC(=O)N(CCCN1CCOCC1)c1nc2c(Cl)cccc2s1.Cl` the figure was 9.811%. `O=S(=O)(Nc1ccc(N2CCOCC2)cc1)c1cccc(F)c1`: the “Percent Effect” value turned out to be 107.6%. Then `CC(C)(C(N)=O)S(=O)(=O)c1ccc(Br)cc1`, with 7.461%; and `Cn1nc(CNC(=O)C2CC2)cc1C1CC1`, with 29.19%; and `CCCN(CCC)c1ncc(S(=O)(=O)c2ccc(OC)cc2)c(N)n1`, with 26.01%. `Cc1nnc(N2CCCC3(CN(Cc4nccn4C)CCO3)C2)o1` (configuration not stated): the “Percent Effect” value is recorded as -3.973%. Then `CCN1CCN(c2ccc(NC(C)c3nc(C(C)C)no3)c(C)c2)CC1` (configuration not stated), with 73.38%; and `CC(C)(C)Oc1ccncc1NCc1cscn1`, with 55.35%. For `CC(=O)Nc1cccc2c1ccn2CC(=O)Nc1n[nH]c(CC(C)C)n1`, the “Percent Effect” value turned out to be -27.06%. With `Cc1noc(C)c1CCC(=O)N[C@@H]1CC[C@@H](Oc2cccnc2)[C@@H]1O`, the “Percent Effect” value is 15.37%. `COc1ccc(C(C)NCCc2ccc(NC(C)=O)cc2)cc1F` (configuration not stated): the “Percent Effect” value amounted to -10.02%. Then `Cc1nc(NC2CCCCC2)cc(C2CCCNC2)n1.Cl` (configuration not stated), with -33.64%; and `Cc1nc(NCc2ccc(C)o2)cc(C2CCNCC2)n1`, with -17.21%. With `Cc1nc(C)n(CCC(=O)NCC2CCCOC2)n1` (configuration not stated) the figure was 20.26%.

Take `Cc1nonc1OCCNC(=O)COc1ccc(Cl)cc1Cl`: the “Percent Effect” value is reported as 17.56%. With `Cl.O=C(CN1CCCC1)Nc1c2c(cc3c1CCC3)CCC2` the figure was 40.53%. Consider `CCN(CC)c1nc(Nc2cccc(C(C)O)c2)nc2ccccc12` (configuration not stated), for which the “Percent Effect” value amounted to 104.6%.

For `CCNC(=O)[C@H]1CN(Cc2ccccc2)C[C@@H]1C(=O)c1ccccc1`, the “Percent Effect” value turned out to be 41.32%.

As to `CCCN(CCO)S(=O)(=O)c1ccc2[nH]c(=O)[nH]c2c1`, the “Percent Effect” value is on record as 11.31%. With `CNC(=O)c1cnn2c(C3CCCN3)ccnc12` (configuration not stated) the figure was -26.66%; with `Cc1ccnc(C2CCN(C(=O)c3cnn(C)c3)CC2)n1`, 19.18%; with `Br.O=C(O)c1csc(NCCc2ccccc2)n1`, 71.03%. Then `CCCOc1ccccc1CCCNc1ncnc2oc(C)nc12`, with 30.24%. Take `COc1nccnc1-c1cc(NC2CCNCC2)nc2[nH]ccc12`: the “Percent Effect” value came out at 48.16%. As to `CC(c1nccs1)N(C)S(=O)(=O)NCc1ccccc1` (configuration not stated), the “Percent Effect” value is on record as -14.93%.

Take `CC(C)(C)n1ncc2c(=O)[nH]c(N3CC(O)C3)nc21`: the “Percent Effect” value is listed as -9.536%.

Take `Cc1ccc(CN2CCc3onc(C(=O)NCCN(C)C)c3C2)o1.O=C(O)C(F)(F)F.O=C(O)C(F)(F)F`: the “Percent Effect” value was 6.093%. Consider `Cc1nc(C)c2c(n1)CCN(Cc1ccco1)CC2`, for which the “Percent Effect” value is recorded as -0.9283%.

Consider `CCn1ccnc1CN(C)C(C(=O)O)c1ccc(C(C)(C)C#N)cc1` (configuration not stated), for which the “Percent Effect” value is on record as -8.491%. In the case of `Cc1cc(C)nc(N2CCC(c3cc(CCO)[nH]n3)C2)n1` (configuration not stated), the “Percent Effect” value is reported as 21.68%. With `N#Cc1cc(NS(=O)(=O)c2cc(C(=O)O)cc(Cl)c2Cl)ccc1F` the figure was 13.91%; with `Cc1cc(N2CCN(C3CCOCC3)CC(C(=O)N(C)C)C2)ncn1` (configuration not stated), 3.983%; with `COc1cccc(CNCc2ccc(F)cc2Cl)c1O`, 52.17%.

In the case of `Clc1ccc(OCCNC2(c3ccc(Br)cc3)CCOCC2)cc1`, the “Percent Effect” value is 68.56%.

`O=C(NCCCN1CCOCC1)c1ccc(-n2ccc3ccccc32)s1`: the “Percent Effect” value was determined as -5.378%. Consider `Cc1cc(-c2cnc(NC3CC3)nc2-c2ccco2)on1`, for which the “Percent Effect” value is on record as 47.86%. As to `CNC(=O)C1(C)CN(Cc2cn(C)c3ccc(F)cc23)CCO1` (configuration not stated), the “Percent Effect” value stood at 75.75%.

As to `CN(Cc1nccs1)c1nc(-c2ccccn2)nc2c1CCNCC2`, the “Percent Effect” value amounted to 28.38%. `c1cc2n(n1)CC(CNCc1ccc(OC3CCCCC3)nc1)CN2` (configuration not stated): the “Percent Effect” value is listed as 102.7%. With `CCNC(=O)N1CCN(c2nc3ccccc3n2C)CC1` the figure was 17.71%. Then `Cc1ccc(-c2cc(C(=O)NC(C)C(=O)N3CCCCC3)on2)cc1` (configuration not stated), with 17.57%; and `CNC(=O)c1cc(NC(=O)NC(C)CCc2cccn2C)ccc1F` (configuration not stated), with -1.57%; and `Cc1ccc(C2CSCCN2C(=O)c2cc(C(N)=O)cs2)o1` (configuration not stated), with 23.87%. `O=C(CCc1cccs1)N1CCCC1c1noc(C2CC2)n1` (configuration not stated): the “Percent Effect” value is -0.7961%. For `O=C(NCCC1=CCCCC1)c1cc(-c2ccc(O)cc2)n[nH]1`, the “Percent Effect” value is recorded as 22.09%.

As to `COc1cccc(CN2CCC(c3nn(CCN)c4nccnc34)C2)c1` (configuration not stated), the “Percent Effect” value stood at -33.21%. Then `COC(=O)[C@H](C)NC(=O)CSCc1nc2sc(C(C)C)cc2c(=O)[nH]1`, with 57.77%; and `Fc1ccccc1NCc1nc2n(n1)CCCCC2`, with 6.356%. With `O=C(C[C@@H]1COC[C@H]2CN(Cc3ccccn3)C[C@@H]12)N1CCOCC1.O=C(O)C(F)(F)F.O=C(O)C(F)(F)F` the figure was 6.339%; with `Fc1cccc(NCc2ncc[nH]2)c1`, 35.73%. With `COc1cc(N2C[C@@H]3COC[C@]3(COc3cccnc3)C2)ncn1.O=C(O)C(F)(F)F.O=C(O)C(F)(F)F` the figure was -11.05%. As for `CN(C)c1nccc(NCc2cc(-c3ccco3)n[nH]2)n1`, the “Percent Effect” value is 37.45%. With `CN1CCCC1CCNC(=O)c1ccccc1-n1cc(CN)cn1` (configuration not stated) the figure was 7.916%; with `COc1ccc(-n2cc(CCO)cn2)cc1C`, 105.1%.

As for `CCNC(=O)c1ccoc1CN1c2ccccc2CC1C` (configuration not stated), the “Percent Effect” value came out at 70.88%. Then `CC(C)(C)OC(=O)N1CCn2c(nnc2C2CCCNC2)C1` (configuration not stated), with -27.32%; and `CN1CCN(C(=O)c2cc(-c3ccco3)cs2)CC1`, with 25.84%. Then `O=C(CN(CC(O)c1ccc(F)cc1)C1CC1)NC1CCOCC1` (configuration not stated), with 2.353%. Then `CC(=O)N1CCOC(Cc2cccc(C(F)(F)F)c2)C1` (configuration not stated), with 25.26%; and `CC(C)N1CCOC(c2ccnc(N(C)C)n2)C1` (configuration not stated), with 50.07%; and `Cc1cc(NCCS(C)(=O)=O)nc2cc3c(cc12)CCC3`, with 21.34%. With `CCCn1cc(-c2ccnc(NC3CCCc4ccccc43)n2)c(C)n1` (configuration not stated), the “Percent Effect” value came out at 106.6%. For the compound `Br.O=C(CN(C1=NCCCC1)c1ccccc1)c1ccc2c(c1)OCCO2`, the “Percent Effect” value is 22.49%.

Regarding `C/N=C1\c2cc3cc(OC)ccc3n2CCN1Cc1ccccc1.O=C(O)C(F)(F)F`, the “Percent Effect” value came to 22.23%. With `COc1ncccc1CNCc1c(C(C)C)nn(C)c1N(C)C` the figure was 63.07%; with `Cc1nc(N2CCCC2)nc(C)c1NS(C)(=O)=O`, 7.192%.

For `CC[C@H](C)Nc1nccc(-c2cnc3sccn3c2=O)n1`, the “Percent Effect” value is reported as -1.989%. In the case of `Cc1nn(C)c(C)c1C1CCCN1CCCC#N` (configuration not stated), the “Percent Effect” value worked out at -3.092%.

Turning to `Cc1cc(O)cc(C2CCCN2C(=O)c2ccncc2)n1` (configuration not stated), the “Percent Effect” value is reported as 3.916%. `Cn1ncc2c1NC(=O)CC2c1ccc(Cl)cc1Cl` (configuration not stated): the “Percent Effect” value is 59.83%. Then `OCCN1CCCC(c2cccc(-c3ccccc3F)n2)C1` (configuration not stated), with -3.425%; and `CCc1ccc2c(C3CN(CC4CCC4)C3)ncn2c1.O=C(O)C(F)(F)F`, with 77.11%. `Cc1ncsc1-c1cc(C(=O)NCCO)ccn1`: the “Percent Effect” value was 0.2276%. Turning to `Cc1noc(C)c1CN1CCOCC12CCN(c1nccs1)CC2.O=C(O)C(F)(F)F`, the “Percent Effect” value is -2.189%. Then `COCCn1ccc2c(C(=O)O)cccc21`, with 17.17%. With `Cc1cc2nc(C(C)C)cc(N3CCN(c4ccc(O)cc4)CC3)n2n1` the figure was 103.7%.

The record behind these values is ChEMBL document CHEMBL3988442, “University of Dundee, Small-Polar-MMV Screening Library” (2021).
